Active and inactive are the calls of the source. Where a call stands in place of a potency, no number is given. Calls follow the shape of the full dose curve.
What follows are compounds tested against Acetylcholinesterase (Homo sapiens) (UniProt P22303) (assay: Acetylcholinesterase (AChE) small molecule antagonists: enzyme-based qHTS assay with human liver microsomes (AID 1347399; also: nearly all actives have a fitted effect of over 60% in size)). Conditions: Potency: qHTS inhibition; outcome: qHTS inhibition; series mostly up to 115 µM.
Sequence of Acetylcholinesterase (Homo sapiens) (P22303 whole entry, looked up): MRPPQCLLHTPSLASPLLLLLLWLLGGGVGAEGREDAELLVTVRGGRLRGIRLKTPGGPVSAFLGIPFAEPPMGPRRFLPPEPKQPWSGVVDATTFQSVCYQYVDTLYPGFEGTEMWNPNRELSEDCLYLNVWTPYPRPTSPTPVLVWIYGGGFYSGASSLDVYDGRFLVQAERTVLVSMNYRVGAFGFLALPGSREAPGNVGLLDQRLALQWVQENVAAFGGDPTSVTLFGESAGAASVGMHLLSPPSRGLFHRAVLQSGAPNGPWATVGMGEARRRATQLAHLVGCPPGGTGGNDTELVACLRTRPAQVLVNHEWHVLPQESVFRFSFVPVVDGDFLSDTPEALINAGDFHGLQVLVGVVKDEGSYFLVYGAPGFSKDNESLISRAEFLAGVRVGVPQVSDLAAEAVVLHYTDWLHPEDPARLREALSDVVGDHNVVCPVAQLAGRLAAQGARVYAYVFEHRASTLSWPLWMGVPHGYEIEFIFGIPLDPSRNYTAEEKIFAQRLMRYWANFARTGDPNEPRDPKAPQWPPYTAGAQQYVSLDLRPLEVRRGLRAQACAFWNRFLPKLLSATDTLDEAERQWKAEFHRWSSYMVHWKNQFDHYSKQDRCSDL
Excerpt: National Center for Advancing Translational Sciences [NCATS]
Division of Preclinical Innovation [DPI]
U.S. Environmental Protection Agency [EPA]
National Institutes of Environmental Health Sciences [NIEHS]
National Toxicology Program [NTP]
U.S. Food and Drug Administration [FDA]
Acetylcholinesterase (AChE) is the primary cholinesterase in the body that hydrolyzes a key neurotransmitter, acetylcholine. Inhibition of AChE activity can lead to neurotoxicity. The known inhibitors include organophosphorous pesticides (OP), chemical warfare agents, drugs, and various phytochemicals. Some compounds like OP compounds may need metabolic activation to be active AChE inhibitors. The cytochrome P450 (CYP) superfamily in the human microsomes is responsible for the metabolism of various endogenous and exogenous compounds.
An enzyme-based assay with the recombinant human AChE, human liver microsomes and Amplite Colormetric acetylcholinesterase assay kit (AAT Bioquest, Sunnyvale, CA) was used to evaluate compounds in the Tox21 10K library that need metabolic activation for AChE inhibition. The assay uses 5, 5-dithiobis-(2-nitrobenzoic acid) (DTNB) to quantify the thiocholine produced from the hydrolysis of acetylthiocholine by AChE.
Tox21 Assay Protocol Summary:
For the enzyme-based AChE assay with microsomes addition, a mixture of human AChE (50 mU/mL) and human liver microsomes (0.25 mg/mL, final concentration) in 3 uL/well was dispensed into black, clear-bottom 1536-well plates using a Multidrop Combi dispenser (Thermo Scientific, MA). Then, 23 nL of compound or DMSO (vehicle control) was transferred into the assay plates by a Pintool Station (Wako Automation, CA). Following compound addition, 1 uL of NADPH (0.25 mg/mL, final concentration) was transferred to the assay plate by a Flying Reagent Dispenser (Beckman Coulter, CA). The plates were incubated for 30 min at 37 C and 5% CO2, followed by the addition of 4 uL of colorimetric detection cocktail solution (DTNB, acetylthiocholine) into each well using a Flying Reagent Dispenser (Beckman Coulter, CA) and then 10 min incubation at room temperature.
With `COc1ccc(C=O)cc1O` the Potency was “inactive”. For `COc1ccc(CN2CCNCC2)c(OC)c1OC`, the Potency was “inactive”. With `C=CCc1cc(OC)c2c(c1)OCO2` the Potency was “inactive”. For `N[C@@H]1C[C@H]1c1ccccc1`, the outcome was “inactive”. `CN(C)C(=O)Oc1cc(OC(=O)N(C)C)cc(C(O)CNC(C)(C)C)c1` (stereo not given) was tested, and the Potency was “inactive”. In the case of `ClCOCCl`, the Potency is reported as “inactive”. `C=CC1(C)OC(=O)N(c2cc(Cl)cc(Cl)c2)C1=O` (stereo not given) was tested, and the Potency was “inactive”. With `CCOC(=O)c1ncn2c1CN(C)C(=O)c1c(I)cccc1-2` the Potency was “inactive”. For `CCSC(=O)Cl`, the Potency was “inactive”. For `CC(Cl)(Cl)Cl`, the Potency was “inactive”. In the case of `CC(=NC#N)N(C)Cc1ccc(Cl)nc1`, the Potency is reported as “inactive”. For `O=C(Cl)/C=C/C(=O)Cl`, the Potency was “inactive”. For `C(COCC1CO1)OCC1CO1` (stereo not given), the Potency was “inactive”. In the case of `COC[C@@H](NC(C)=O)C(=O)NCc1ccccc1`, the Potency is reported as “inactive”. For `CNC(=O)Oc1ccccc1C(C)C`, the Potency was 56.4 µM (active). With `ClC(Cl)(Cl)Cl` the Potency was “inactive”. In the case of `C/C=C/CC#N`, the Potency is reported as “inactive”. `O=C1CCCCC1Cl` (stereo not given) was tested, and the Potency was “inactive”. For `NC(=O)CS(=O)C(c1ccccc1)c1ccccc1` (stereo not given), the Potency was “inactive”. With `O=C1C2CC=CCC2C(=O)N1SC(Cl)(Cl)Cl` (stereo not given) the Potency was “inactive”. `CCC(CC)(CNC(=O)CCCO)c1cccc(OC)c1` was tested, and the Potency was “inactive”. With `C#CCOC(=O)/C=C(C)/C=C/CC(C)CCCC(C)C` (stereo not given) the Potency was “inactive”. In the case of `CCCC[N+](=O)[O-]`, the Potency is reported as “inactive”. In the case of `CCC(C)C(C)(COC(N)=O)COC(N)=O` (stereo not given), the Potency is reported as “inactive”. `CNC(=O)NC(O)C(Cl)(Cl)Cl` (stereo not given) was tested, and the Potency was “inactive”. `BrCCc1ccccc1` was tested, and the Potency was “inactive”. In the case of `O=C(O)c1c(Cl)ccc2cc(Cl)cnc12`, the Potency is reported as “inactive”. In the case of `NNC(N)=O`, the Potency is reported as “inactive”. `CN(CCO)CCO` was tested, and the Potency was “inactive”. For `Cc1cccc2sc3nncn3c12`, the Potency was “inactive”. In the case of `ClCCCCCCCl`, the Potency is reported as “inactive”. In the case of `O=C(Cl)CCl`, the Potency is reported as “inactive”. `CC(C)(N)Cc1ccccc1Cl` was tested, and the Potency was “inactive”. For `NNCc1ccccc1`, the Potency was “inactive”. With `CC(C)(C)NC[C@H](O)c1ccc(O)cc1Cl` the Potency was “inactive”. In the case of `O=C(O)C(F)(F)C(F)(F)C(F)(F)C(F)(F)C(F)(F)C(F)(F)F`, the Potency is reported as “inactive”. For `CCCCCCCCSC(=O)Oc1cc(Cl)nnc1-c1ccccc1`, the Potency was “inactive”. In the case of `Cn1c(N)nc2c3cccnc3ccc21`, the Potency is reported as “inactive”. `CCCN1CCC[C@@H]2Cc3nc(N)ncc3C[C@H]21` was tested, and the Potency was “inactive”. For `O=P(O)(O)CN(CP(=O)(O)O)CP(=O)(O)O`, the Potency was “inactive”.

Source: PubChem BioAssay (Tox21)
Potency is read from the fitted curve at half-maximal effect.
